TWEAK Fn14 block – blocks TWEAK-Fn14 interaction in a reporter cell assay; TWEAK-stimulated Fn14 reporter cells, luciferase luminescence, 8 h; actives 2% (n = 360,000); inhibition, % at 10 µM; in the data active = inhibition above about 50%
HIF-2a block – blocks HIF-2a reporter activity | 786-0 RCC cells HIF-2a reporter, luciferase luminescence, overnight | inhibition, % at 18.8 µM | actives 0.72% (n = 360,000);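 active = inhibition of the luminescence signal of 40% or more relative to plate controls, in a single-dose primary screen at 18.75 µM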
TROY signal inh – inhibitors of TROY-dependent NF-kB signaling. Q293 LMP1-TROYcd NF-kB luciferase reporter, 4 h. inhibition, % at 10 µM. actives 0.98% (n = 360,000). AID 1347056;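 active = compounds whose plate-normalised and pattern-corrected inhibition of the luciferase reporter signal at the single screening dose is 50% or more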
KKLEB cytotox – reduces viability of KKLEB cystic fibrosis airway cells; activity change (cytotoxicity), % at 5 µM; actives 0.36% (n = 360,000); KKLEB CF airway cells viability, ATPlite luminescence, overnight; active compounds read low; cells stimulated with P. aeruginosa culture filtrate; AID 602141;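 active = corrected activity change at or below -50% at 5 µM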
Peg3 prom inh – inhibitors of Peg3 promoter. actives 1.7% (n = 360,000). HeLa PEG-Prom luciferase reporter, luminescence, overnight. inhibition, % at 20 µM;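 active = inhibition of at least 50% at 20 µM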
CF NFkB inh – cystic fibrosis NF-kB activation inhibition | KKLEB NF-kB-GFP reporter, PAF-induced, GFP fluorescence overnight | inhibition, % at 5 µM | actives 0.86% (n = 360,000);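 active = at least 50% inhibition at 5 µM, scaled per plate between neutral and stimulator controls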;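 note: PAF is a Pseudomonas aeruginosa culture filtrate used as stimulus; plate controls were PAF-stimulated DMSO wells for no effect and unstimulated DMSO wells for full effect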
An asterisk follows results filed as active; / = not tested or not shown. In the library only some 4% were active in any assay of this set; here they are far more common.

SMILES	TWEAK Fn14 block	HIF-2a block	TROY signal inh	KKLEB cytotox	Peg3 prom inh	CF NFkB inh
Cc1ccc(NC(=S)Nc2ccc3cn[nH]c3c2)cc1C	-23.6	-54.1	-10.9	2.2	-17.8	20.3
COc1ccc(/C=C2\SC(N)=NC2=O)cc1	22.1	-51.2	-29.5	-4.2	-21.8	16.4
O=C1/C(=C\c2cccnc2)CCc2ccccc21	92.4*	-4.4	/	4.3	-20.0	27.4
Cc1[nH]c2ccccc2c1/C=N/Nc1nc2ccccc2[nH]1	95.3*	-205.5	57.1*	17.2	-123.1	-83.1
Cc1ccc(C(C(=O)NCc2ccco2)N(C(=O)CNC(=O)c2cccs2)c2c(C)cc(C)cc2C)cc1 (stereo not drawn)	-17.7	6.5	0.0	-34.3	57.7*	28.3
COc1ccccc1Cc1c(C2CCCCC2)nc2c3ccccc3ccn12	17.3	-13.1	-28.2	/	/	/
Cc1cc(C(=O)COC(=O)C2=NNC(=O)CC2)c(C)n1-c1ccccc1	7.0	10.2	57.0*	7.2	-17.6	-10.3
CCn1c(N2CCN(C(c3ccccc3)c3ccccc3)CC2)nc2c1c(=O)[nH]c(=O)n2C	7.3	17.3	-8.4	-8.5	28.0	12.9
Cc1ccc2nc(N(CCCN(C)C)C(=O)c3cc(-c4cccs4)nc4ccccc34)sc2c1	18.7	-0.9	-11.1	-13.6	107.3*	33.2
CN1CN=C(NS(=O)(=O)c2ccc([N+](=O)[O-])cc2)NC1	55.1*	-2.3	1.9	1.6	-5.8	-18.8
COc1ccc(C(CCN2CCCC(C)C2)c2c(OC)cc(OC)c3c(-c4ccccc4)cc(=O)oc23)cc1 (stereo not drawn)	-20.7	10.4	-7.8	-14.4	65.0*	3.2
C[C@H]1CN([C@@H](C)CO)S(=O)(=O)c2ccc(Br)cc2O[C@H]1CN(C)C(=O)Cc1ccccn1	10.0	11.7	-21.1	10.1	1.8	-8.5
CCCn1c(C(C)Nc2nc(-c3ccc(C)cc3)cs2)nc2cc(Cl)c(Cl)cc21 (stereo not drawn)	6.3	30.5	0.9	3.9	2.8	-21.9
Cc1ccccc1CN1C(=O)[C@@H]2Cc3c([nH]c4ccccc34)C(C)(C)N2C1=O	41.6	-21.9	20.7	-10.3	-6.5	21.0
CC1CCCC(NC(=O)NC(=O)CCl)C1C (stereo not drawn)	2.9	6.7	-6.4	-8.6	51.4*	15.5
CCOC(=O)N1CCN(C(=O)c2ccc(Cn3c(=S)[nH]c4ccc(Br)cc4c3=O)cc2)CC1	57.0*	1.3	59.2*	6.4	30.5	-3.4
CCn1c2ccccc2c2cc(/C=N/NC(=O)c3ccncc3)ccc21	18.4	10.8	38.9	-23.9	62.4*	-9.8
C=CC[n+]1c(/C=C2\C=Cc3cc(C)ccc3N2CC)ccc2ccccc21	57.2*	-20.1	39.8	-10.7	35.4	27.4
CCc1ccc(S(=O)(=O)Nc2cc(SCC(=O)O)c(O)c3ccccc23)cc1	83.0*	-1.5	60.0*	4.5	-1.5	63.7*
CCOC(=O)CCc1c(C)nc2ncnn2c1C	-3.1	5.8	9.1	8.8	-0.5	-5.0
CC(Nc1nc(-c2ccc(F)cc2)cs1)c1nc2cc(Cl)c(Cl)cc2n1CCOCCO (stereo not drawn)	51.4*	3.1	17.5	-8.2	-13.8	14.5
CCOC(=O)c1c(C)[nH]c(C(=O)NNC(=O)c2ccc(Br)cc2)c1C	56.0*	-163.4	54.8*	-12.7	-65.7	18.8
CC1(C)c2[nH]c3ccccc3c2C[C@H]2C(=O)N(Cc3cccc(F)c3)C(=O)N21	51.3*	22.6	28.6	-19.4	34.5	23.2
CN(Cc1ccccc1)c1ccc(C(CC(N)=O)NC(=O)c2ccc(Br)cc2)cc1[N+](=O)[O-] (stereo not drawn)	15.0	11.1	37.4	-0.1	14.8	-16.8
Cc1cc(C(=O)NNS(=O)(=O)c2cc(C(=O)O)ccc2Cl)c(C)n1-c1ccccc1	20.2	64.2*	7.3	-14.1	39.2	8.9
SMILES	TWEAK Fn14 block	HIF-2a block	TROY signal inh	KKLEB cytotox	Peg3 prom inh	CF NFkB inh
Cc1ccccc1NC(=O)Cc1nc(COC(=O)c2ccc(NC(N)=O)cc2)cs1	-23.1	20.5	3.5	12.5	3.6	6.9
Cc1ccc(F)cc1NC(=O)COC(=O)c1ccc2ncsc2c1	-2.2	-16.1	-12.9	-8.9	-38.7	7.7
COc1cc(/C=C/C(=O)OCC(=O)Nc2oc(C)c3c(C)n[nH]c(=O)c23)ccc1OC(F)F	2.8	1.3	9.3	13.4	-11.9	-29.9
COc1ccc2cc3cc(C(=O)NC4CC4)sc3nc2c1	67.0*	-30.3	26.8	-28.8	-14.0	-23.6
CSc1ccccc1NC(=O)C1=CC(c2ccc(C)cc2)=NS(=O)(=O)N1C	19.4	-2.2	3.8	-13.9	6.5	-10.3
C[n+]1c(/C=C/c2ccc(O)cc2)ccc2ccccc21	-1.1	-74.8	-2.5	15.2	-243.9	-48.8
Cc1cc(C)c(OCC(=O)Nc2ccc(NC(=O)c3ccco3)cc2)c([N+](=O)[O-])c1	-0.8	1.0	-14.5	3.9	27.9	6.1
Cc1cccc(OCCC(=O)NNC(=O)c2ccoc2C)c1	16.5	-0.9	-2.9	8.5	18.4	-32.7
Cc1cc2c(cc1C)CSC(c1ccc(O)cc1)SC2	55.3*	-6.2	33.5	-1.8	8.7	9.7
NC(=O)c1ccccc1N/C=C/C(=O)c1ccc(Cl)cc1Cl	28.7	-69.7	-45.5	-64.7*	-136.2	-17.9
CCCc1nc2ccccc2c(C(=O)OCC(=O)Nc2ccc(S(=O)(=O)N3CCOCC3)cc2)c1CC	36.7	1.9	78.4*	4.8	33.9	12.8
C[C@@H](NC(=O)[C@@H]1CCCN1C(=O)[C@@H]1CCCN1C(=O)c1cccc2ccccc12)c1ccccc1	15.7	18.0	-5.2	/	/	/
CC(NC1CCCC1)c1ccccc1 (stereo not drawn)	16.0	14.1	76.3*	5.0	6.2	-20.0
COC(=O)c1ccc(COc2ccccc2/C=C(\C#N)C(=O)Nc2c(C)cc(C)cc2C)cc1	67.8*	2.1	20.3	-19.9	75.0*	22.6
CCN1CCN(C(=O)CCc2nnc3ccc(N4CCC5(CC4)OCCO5)nn23)CC1	-31.0	4.0	-15.6	-4.8	-10.6	6.6
CCOc1cccc(C(=O)Nc2cccc(-c3nnc(-c4ccccc4)o3)c2)c1	49.1	-73.8	24.1	-2.9	75.8*	-1.3
CC1CCCC(NC(=O)CSC2CCCCC2)C1C (stereo not drawn)	34.9	-63.7	-24.3	-1.2	-30.1	-10.7
CCOC(=O)C1(Cc2cccc(OC)c2)CCCN(C(=O)c2ccc(OC)o2)C1 (stereo not drawn)	98.0*	-216.8	-96.5	12.9	-217.3	-39.9

Screening results deposited in PubChem by Sanford-Burnham Center for Chemical Genomics.
